# Ba/F3 V617F tox: reduced viability of JAK2V617F-dependent Ba/F3 cells, primary screen, JAK2V617F inhibitor project, cell-based, Ba/F3 EpoR-JAK2V617F, luminescence; AID 1446, 2008; ATP luminescence; inhibition, % at 5.6 µM; hit rate 1.1% among 220,000;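 active means inhibition above the campaign mean plus 3 SD over all tested compounds, cut at about 24% in these data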;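 further: cytokine-independent growth of Ba/F3 cells driven by EpoR plus mutant JAK2; 0% = DMSO-treated cells and 100% = JAK inhibitor I control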
# IEC-6 tox-1: cytotoxicity in IEC-6 intestinal epithelial cells, primary screen, cytotoxicity control for KLF5 inhibitor project, cell-based, luminescence; IEC-6 cytotoxicity, luminescence viability; inhibition, % at 5 µM; hit rate 0.78% among 290,000; AID 1825, 2009; in the data active means inhibition above about 22%;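 further: 0% = plate median of test compound wells and 100% = cytotoxic reference compound wells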
# APP 5UTR inh: inhibitors of APP translation via 5'UTR reporter, primary screen, APP 5'UTR luciferase, SH-SY5Y cells; SH-SY5Y APP 5'UTR-luciferase reporter, luminescence; hit rate 0.82% among 190,000; inhibition, % at 2 µM;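 active means inhibition above a set limit, derived from the sample mean plus 3 SD, cut at about 45% in these data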
# BaF3 tox: parental Ba/F3 cell viability inhibition, counter-screen for JAK2V617F inhibitor project, murine pro-B, CellTiter-Glo luminescence; CellTiter-Glo ATP luminescence; inhibition, % at 5.6 µM; hit rate 1.1% among 220,000;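 active means inhibition above a per-campaign cutoff, the mean inhibition of all tested compounds plus 3 SD, cut at about 27% in these data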;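 further: 0% = DMSO wells and 100% = JAK Inhibitor I control wells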
# KLF5 inhibitor: KLF5 expression inhibitors, primary screen, DLD-1 cells, luminescence; hit rate 0.23% among 290,000; DLD-1 KLF5 promoter-luciferase reporter; AID 1700, 2009; inhibition, % at 5 µM;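 active means inhibition above a per-plate limit of that plate's mean compound inhibition plus 3 SD, cut at about 60% in these data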;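 further: 0% = DMSO wells and 100% = LY294002 at 200 µM; higher means less KLF5 promoter-driven luciferase light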
# KLF5 confirm: KLF5 expression inhibitors, confirmation, DLD-1 cells, luminescence. DLD-1 KLF5 promoter firefly luciferase reporter. inhibition, % at 4 µM. hit rate 79% among 610. shares compounds with KLF5 inhibitor;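 active means inhibition above a set limit taken from the earlier primary screen, cut at about 63% in these data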;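 further: 0% = DMSO wells and 100% = LY294002 at 200 µM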
# IEC-6 tox-2: cytotoxicity in rat IEC-6 cells, cytotoxicity control for KLF5 inhibitor project, cell-based, luminescence, triplicate; shares compounds with KLF5 inhibitor; IEC-6 rat intestinal cells, viability luminescence; inhibition, % at 4 µM; hit rate 56% among 610; AID 1905, 2009; in the data active means inhibition above about 23%;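 further: cells exposed to compounds for 48 hours before viability read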
# * = called active by the depositor; nt = not tested or not shown. A selection: hits, their analogues and other compounds. The true share with any hit is near 1.9%.
SMILES,Ba/F3 V617F tox,IEC-6 tox-1,APP 5UTR inh,BaF3 tox,KLF5 inhibitor,KLF5 confirm,IEC-6 tox-2
C#Cc1ccc(CN2CCC(Oc3ccc(C(=O)NCc4ccccn4)cc3)CC2)cc1,nt,-5,nt,nt,-31,nt,nt
COCCNC(=O)NC12CC3(C)CC(C)(CC(C)(C3)C1)C2,6,2,3,10,-17,nt,nt
CCCn1c(C)cs/c1=N\C(=S)Nc1ccccc1,5,8,-25,4,118*,-18,5
CSc1cccc(NC(=S)N2CCC(N(C)C3CCCCCC3)CC2)c1,5,6,17,11,3,nt,nt
O=C(N/N=C/c1ccccn1)c1cccs1,1,3,-18,4,-74,nt,nt
COC(=O)c1cc2c(=O)c3ccccc3oc2nc1/C=C/N(C)C,nt,-6,nt,nt,-23,nt,nt
O=C(CCc1ccccc1)Nc1ncc2c(n1)CCCC2=O,6,3,10,9,-45,nt,nt
Cc1ccc2c(c1)COc1c3ccc(C(=O)O)cc3nn1-2,nt,-4,nt,nt,92*,9,-7
O=C(O)CCCC(=O)Nc1ccc(C(=O)NCc2cccnc2)cc1,-1,-2,-29,4,-16,nt,nt
COc1ccc(OC)c(/C=N/NC(=O)c2[nH]nc3c2CCc2ccccc2-3)c1,-2,-10,6,6,7,nt,nt
CCCCNC(=O)c1ccc(N2CCOCC2)c(NS(=O)(=O)c2ccc(OC)cc2)c1,-1,-1,22,6,4,nt,nt
COC(=O)C1=C(CN2CCCc3ccccc32)NC(=O)NC1c1ccc(F)cc1 (stereo not given),-1,-4,35,4,85*,72*,7
CCCC(=O)NC(c1ccc(OC)cc1)c1ccc2cccnc2c1O (stereo not given),54*,38*,82*,66*,90*,96*,92*
Oc1cccc(C(Nc2nccs2)c2ccc3cccnc3c2O)c1 (stereo not given),68*,48*,73*,65*,74*,92*,63*
CCOC(=O)c1[nH]c(C)c(/C(O)=C2\C(=O)C(=O)N(CCN3CCOCC3)C2c2ccco2)c1C (stereo not given),1,0,-5,7,-33,nt,nt
CCc1sc(C(=O)Nc2cccnc2)cc1Br,nt,1,nt,nt,-103,nt,nt
COc1cccc(/C=N/NC(=O)c2cc3c(OC)ccc(OC)c3[nH]2)c1O,nt,12,nt,nt,88*,72*,-2
COc1ccc(OCc2cccc(C(=O)Nn3cc([N+](=O)[O-])cn3)c2)cc1,6,4,-25,12,93*,103*,5
O=C(Nc1nc2cc3c(cc2s1)OCCO3)C1=COCCO1,11,17,nt,11,96*,92*,10
O=Cc1ccc(O)c2ncccc12,8,100*,nt,53*,82*,60,29*
O=C1NC(=O)c2cc(Oc3ccc([N+](=O)[O-])cc3)ccc21,nt,0,nt,nt,-31,nt,nt
CN(C)c1nc(Nc2ccc(F)cc2)nc(Oc2ccc(F)cc2)n1,nt,-4,nt,nt,-37,nt,nt
Cn1cccc1-c1cc(C(=O)N/N=C/c2cc(Br)ccc2O)[nH]n1,nt,12,nt,nt,65*,79*,-2
CCN(CC)S(=O)(=O)c1cc(OC)ccc1N=Nc1ccc(O)c2ncccc12,nt,7,nt,nt,87*,87*,4
CC1(C)CC(N2CCOCC2)=CC(=[N+]2CCOCC2)C1,-2,-4,-6,5,-21,nt,nt
SMILES,Ba/F3 V617F tox,IEC-6 tox-1,APP 5UTR inh,BaF3 tox,KLF5 inhibitor,KLF5 confirm,IEC-6 tox-2
CC(C)Cn1c(-c2csc3c2CCCC3)n[nH]c1=S,3,-1,-15,5,-53,nt,nt
CCCCCCCCCn1ccc(=N)cc1,99*,54*,nt,96*,72*,62*,55*
COc1ccc(C(=O)NN(C)c2nc(C(F)(F)F)nc3ccccc23)cc1,96*,96*,95*,95*,82*,96*,81*
Cc1ccc(S(=O)(=O)NCC(=O)N(CC(=O)NCC2CCCO2)Cc2ccccc2Cl)cc1 (stereo not given),nt,0,nt,nt,6,nt,nt
Cc1nn(C)cc1CNC(=O)c1cc2n(n1)C(C(F)(F)F)CC(c1cccs1)N2 (stereo not given),2,8,10,2,-6,nt,nt
COc1cc(/C=N/NS(=O)(=O)c2ccc3ccccc3c2)ccc1OCc1ccc(C(=O)O)cc1,1,5,nt,0,65*,-18,-5
Cc1ccc(NC(=O)CN2C(=O)NC3(CCCc4ccccc43)C2=O)c([N+](=O)[O-])c1 (stereo not given),nt,0,nt,nt,-34,nt,nt
CCc1ccc(NC(=O)C(NS(=O)(=O)c2ccc3c(c2)CCN3C(C)=O)C(C)C)cc1 (stereo not given),nt,-4,nt,nt,-24,nt,nt
Cc1ccc(C)c(N/N=C2\CCCNC2=O)c1,-4,7,-15,0,-8,nt,nt
O=C(CCNC(=O)c1ccco1)Nc1ccc(F)c(Cl)c1,nt,3,nt,nt,17,nt,nt
Cn1c2ccccc2c2cc(C(=O)N3CCOCC3)sc21,4,15,-5,6,66*,44,17
O=c1cc(-c2ccccc2)[nH]c2ccccc12,82*,84*,94*,79*,65*,83*,57*
CC(C)C(=O)O/N=C(\N)c1ccc(Oc2ccc(Cl)cc2)c([N+](=O)[O-])c1,0,-3,nt,6,-17,nt,nt
Cc1cc(C)n2nc(CC(=O)NNC(=O)COc3ccccc3)nc2n1,nt,-8,nt,nt,-32,nt,nt
CN(C)c1ccc(Nc2nc(N)c3ccccc3n2)cc1,nt,22,nt,nt,91*,67*,10
O=C(N/N=C/c1cc(Cl)cc(Cl)c1O)c1ccncc1,2,19,nt,-4,77*,35,7
Cc1ccc(-n2c(-c3ccc(Br)cc3)c[n+]3c2CCc2ccc4cccnc4c2-3)cc1,97*,56*,3,91*,69*,111*,50*
CCOc1ccc2c(c1)sc(N)[n+]2Cc1cc(C)cc2cccnc12,86*,76*,94*,80*,76*,73*,67*
Cc1nn(C(C)C(=O)NCCc2cccs2)c(=O)c2nn(-c3ccccc3)c(C)c12 (stereo not given),nt,6,nt,nt,-15,nt,nt
Cc1ccc(S(=O)(=O)CC(=O)c2cc3cccc(C)c3oc2=O)cc1,nt,-7,nt,nt,-34,nt,nt
CCOC(=O)CN1C2=NCCN2c2ccccc21,-1,-2,-1,0,79*,3,8
COc1cccc(/C=N/Nc2ncccc2[N+](=O)[O-])c1OC,17,12,nt,14,81*,30,23*
CCOc1ccc(CN2C(=O)CC(=O)N(S(=O)(=O)c3ccc(OCC)cc3)C2=O)cc1,-5,-8,nt,2,2,nt,nt
CCOc1ccc(N=Nc2ccc(O)c3ncccc23)cc1,nt,14,nt,nt,65*,19,-1
CN1CCN(c2ccc(-c3ccc4ccccc4n3)cc2)CC1,14,8,51*,11,99*,104*,-6
CCN(CC)c1ccc(/C=N/NC(=O)c2cccc(S(=O)(=O)Nc3ccccc3OC)c2)c(O)c1,10,31*,70*,4,74*,79*,33*

# Compound activity: PubChem BioAssay, several laboratories
